Compounds with a hit are over-represented: about 10% of the library has one in this group of screens.
JMJD2A Tudor: JMJD2A Tudor domain (human) inhibition; Potency, µM (top dose mostly 114 µM), most hits filed as inhibitors; O75164; 390,000 compounds, 4.4% hits; AlphaScreen JMJD2A-Tudor / H3K4me3 peptide binding; AID 504339; also: nearly all actives have a fitted effect of over 50% in size
G9a inh: blocks human histone lysine methyltransferase G9a; Potency, µM (series often up to 102 µM), most hits filed as inhibitors; G9a H3K9 monomethylation, AlphaScreen, 2 h; 350,000 compounds, 8.8% hits; Q96KQ7; also: nearly all actives have a fitted effect of over 75% in size
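Quantitative HTS format: methyltransferase activity on a biotin-tagged H3K9 peptide is measured by AlphaScreen, using a rabbit anti-monomethyl-H3K9 antibody with streptavidin donor and anti-IgG acceptor beads. Final levels are 20 nM enzyme, 500 nM peptide, 20 uM SAM; 2 h RT.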
BAZ2B inh: blocks human BAZ2B | 360,000 compounds, 4.4% hits | AlphaScreen BAZ2B-H3K14Ac peptide displacement | AID 504333 | Potency, µM (series often up to 114 µM), hits mostly inhibitors; also: nearly all actives have a fitted effect of over 60% in size
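Compounds, titrated to a top concentration of 110 uM, were incubated 30 min at room temperature with preformed BAZ2B/acetyl-K14 H3 peptide complex (50 nM each). Proximity signal was measured by AlphaScreen after 20 min with beads.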
L3MBTL1 block: blocks human L3MBTL1; Potency, µM (series often up to 57.1 µM), most hits filed as inhibitors; AID 485360; 230,000 compounds, 0.66% hits; AlphaScreen L3MBTL1–H3K9me1 peptide binding; also: nearly all actives have a fitted effect of over 60% in size
Target sequence (Q9Y468 whole entry, looked up): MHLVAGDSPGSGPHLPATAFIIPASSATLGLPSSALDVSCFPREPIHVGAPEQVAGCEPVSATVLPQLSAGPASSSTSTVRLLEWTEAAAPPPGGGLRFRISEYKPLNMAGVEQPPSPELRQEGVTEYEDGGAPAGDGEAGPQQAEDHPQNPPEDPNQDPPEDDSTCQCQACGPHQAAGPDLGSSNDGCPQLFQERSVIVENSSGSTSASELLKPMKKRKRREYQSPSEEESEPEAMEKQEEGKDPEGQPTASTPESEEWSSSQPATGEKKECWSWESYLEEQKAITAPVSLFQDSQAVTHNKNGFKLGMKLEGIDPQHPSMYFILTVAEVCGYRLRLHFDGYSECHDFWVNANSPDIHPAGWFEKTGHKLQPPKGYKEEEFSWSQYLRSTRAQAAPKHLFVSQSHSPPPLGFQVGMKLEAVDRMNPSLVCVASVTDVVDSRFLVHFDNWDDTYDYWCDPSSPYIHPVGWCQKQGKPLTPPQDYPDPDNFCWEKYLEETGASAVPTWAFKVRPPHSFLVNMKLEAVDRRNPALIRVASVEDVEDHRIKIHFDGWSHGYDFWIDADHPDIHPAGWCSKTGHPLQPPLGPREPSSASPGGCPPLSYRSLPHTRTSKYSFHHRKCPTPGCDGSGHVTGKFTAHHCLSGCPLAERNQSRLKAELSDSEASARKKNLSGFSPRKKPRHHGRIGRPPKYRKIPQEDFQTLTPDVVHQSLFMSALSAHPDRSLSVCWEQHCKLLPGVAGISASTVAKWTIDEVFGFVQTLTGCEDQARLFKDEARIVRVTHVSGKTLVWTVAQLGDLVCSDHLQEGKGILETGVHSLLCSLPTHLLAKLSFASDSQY
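L3MBTL1 50 nM + b-AHA-H3(1-15)K9me1 75 nM, 30 min RT; compound added, 30 min RT; streptavidin donor/Ni-chelate acceptor beads 10 ug/mL each final, 30 min RT dark; AlphaScreen read.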
GLS inhibitor: blocks human kidney-isoform glutaminase activity; O94925; GLS enzymatic activity, qHTS titration; Potency, µM (titrated, usually from 45.5 µM), most hits filed as inhibitors; 410,000 compounds, 0.21% hits
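Assay buffer: 45 mM KH2PO4 pH 8.2, 0.02% Tween-20. hKGA acts on L-glutamine (1 mM solution added); product glutamate is reported by an oxidase/peroxidase Amplex Red coupling, with fluorescence taken at baseline and 30 min.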
HP1b binding inh: HP1-beta chromodomain-methylated histone interaction inhibition; 390,000 compounds, 0.56% hits; Potency, µM (series often up to 114 µM), most hits filed as inhibitors; AlphaScreen HP1-beta / biotin-H3K9me3 peptide binding; AID 540317; P83916; also: nearly all actives have a fitted effect of over 70% in size
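Compound inhibition of the preformed complex between 50 nM HP1-beta and 50 nM biotinylated H3K9me3 peptide was read by AlphaScreen. Buffer was PBS pH 7.4 with 0.01% Tween-20. Incubations ran 30 min at room temperature, with 10 ug/mL donor/acceptor beads.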
Of the large screens only hits and unclear results are named; the others gave an inactive call. Calls follow the shape of the dose curve; as a rule, active = well fitted curve in the direction sought with a large enough effect; inconclusive = small, poorly fitted or top-dose-only effect, or another doubt; inactive = no such curve, though single readings can be large; an effect the other way counts as inactive or inconclusive.

CCOc1ccc(N2C(=O)CC(SCc3nc4ccccc4[nH]3)C2=O)cc1 (stereo unspecified)	none (no result: G9a inh)
CCc1ccc(C(=O)NNc2ccc(F)cc2)cc1	BAZ2B inh inconclusive (no result: G9a inh)
COc1ccc(CCC(=O)OCC(=O)Nc2ccc3[nH]c(=O)[nH]c3c2)cc1	none
S=c1[nH]nc(-c2cccc(Cl)c2)n1/N=C/c1ccc(-c2ccccc2Br)o1	G9a inh inconclusive
FC(F)(F)C(F)(F)C(F)(F)C(F)(F)C(F)(F)C(F)(F)C(F)(F)C(F)(F)Br	none (no result: JMJD2A Tudor, BAZ2B inh, L3MBTL1 block, HP1b binding inh)
CCCOc1ccccc1OCC(=O)Nc1cc(Cl)ccc1-n1cncn1	G9a inh 45µM
O=S(=O)(NCc1ccccc1)c1ccc(NC(=S)NCc2ccco2)cc1	JMJD2A Tudor inconclusive, G9a inh 50µM, BAZ2B inh inconclusive
N=C1S/C(=C\c2ccco2)C(=O)N1c1ccc2c(c1)OCO2	JMJD2A Tudor inconclusive, G9a inh 44.7µM, BAZ2B inh 56.2µM, L3MBTL1 block inconclusive, GLS inhibitor inconclusive
Fc1cc(F)cc(Nc2nc(NC3CCCC3)nc(C3CO3)n2)c1 (stereo unspecified)	none (no result: G9a inh, BAZ2B inh, L3MBTL1 block, GLS inhibitor, HP1b binding inh)
Cc1ccc(NC(=O)c2sc3nc[nH]c(=O)c3c2C)cc1C	none (no result: L3MBTL1 block)
O=C(CNCc1ccccc1Cl)Nc1ccccc1N1CCCCC1	JMJD2A Tudor 22µM, G9a inh 10µM, BAZ2B inh 22µM, HP1b binding inh inconclusive
Cc1ccc(NC(=O)Nc2sc(=S)n(C)c2C)cc1	G9a inh 25µM (no result: L3MBTL1 block)
COC(=O)c1scc(-c2ccc(C)cc2)c1S(=O)(=O)Nc1cc(C)ccc1OC	none (no result: L3MBTL1 block)
Cc1cc(Nc2ccc3ccccc3c2)n2ncnc2n1	G9a inh 16µM
COc1ccc(CC(CC(=O)O)C(=O)NCc2ccccc2)cc1 (stereo unspecified)	G9a inh 56µM
COc1ccc(/C=C2\Sc3ccc(C(=O)NCCN4CCCCCC4)cc3N(C)C2=O)cc1	JMJD2A Tudor inconclusive, G9a inh 22µM, BAZ2B inh inconclusive (no result: L3MBTL1 block)
CCC1(CC)C(=O)C2=C3C1[C@H](C(=O)OC)CC(C(=O)OC)C[C@H]3[C@H]1C(=O)N(C)C(=O)[C@H]1[C@H]2C (stereo partly specified)	none (no result: G9a inh, BAZ2B inh, L3MBTL1 block, GLS inhibitor)
Cc1ccc(C(=O)N2CCc3cc(CNS(=O)(=O)c4cccs4)ccc32)cc1	none (no result: L3MBTL1 block)
CN1/C(=C\C(=O)c2cccnc2)C(C)(C)c2ccccc21	none
COc1ccc(S(=O)(=O)N2CN(Cc3ccco3)c3nc4ccccc4nc32)cc1	JMJD2A Tudor inconclusive, G9a inh inconclusive, BAZ2B inh inconclusive (no result: L3MBTL1 block)
N#CC(=C1C=CC(=NO)C(Cl)=C1)c1ccc(Cl)cc1	JMJD2A Tudor 20µM, HP1b binding inh inconclusive (no result: G9a inh, BAZ2B inh, L3MBTL1 block)
CC1CN(Cc2ccccc2Cl)CC(C)O1 (stereo unspecified)	JMJD2A Tudor 4.47µM, G9a inh 8.91µM, BAZ2B inh 31.6µM, HP1b binding inh inconclusive (no result: L3MBTL1 block)
Nc1ccc(NC(=O)c2ccc(C(=O)Nc3ccc(N)cc3)cc2)cc1	JMJD2A Tudor 56µM, BAZ2B inh 71µM
NC(=O)NC(=O)CN1C(=O)NC(c2ccccc2)(c2ccccc2)C1=O	none (no result: L3MBTL1 block)
COc1ccc(CNC(=O)c2nc(SCc3ccccc3F)ncc2Cl)cc1	none (no result: L3MBTL1 block)
Cc1cc(C(=O)O)ccc1NCc1ccncc1	G9a inh inconclusive
CN(C)c1ccc(NC(=O)Cn2c(SCc3ccc(F)cc3)nc3cccnc32)cc1	none (no result: L3MBTL1 block)
O=C(c1cn(CCOc2ccc(Cl)cc2)c2ccccc12)C1CCCCC1	none (no result: L3MBTL1 block)
[N-]=[N+]=CC(=O)CC(c1ccccc1)N1C(=O)c2ccccc2C1=O (stereo unspecified)	JMJD2A Tudor 50.1µM, G9a inh inconclusive, BAZ2B inh 31.6µM, L3MBTL1 block inconclusive
O=C(c1cnc2n(c1=O)CCS2)N(c1ccccc1)C1CCCCC1	none
CCN1CCN(C(=O)Nc2ccccc2OC)CC1	JMJD2A Tudor 2.2µM, G9a inh 2.2µM, BAZ2B inh 28µM, L3MBTL1 block 40µM, HP1b binding inh inconclusive
